From PubChem BioAssay AID1159580 (chemical genetic matrix, 2015)
Hit rate of the full screen: of about 5,500 compounds, about 2,000 (36%) were called active. Not shown: some 18% with an inconclusive outcome. Rule as the data show it: active = normalized growth mostly below about 0.91 (no sharp cut-off); inconclusive = no clear call, values can overlap the other calls; inactive = mostly above about 0.92. This is one part of the list.

Test: chemical genetic growth profiling, strain panel (AID 1159580);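 also: tested at 20 µM; growth read once vehicle control cultures reached saturation at 30 °C; 1 = growth at the plate median or of vehicle wells; lower values mean less growth of the strain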
Settings: S. cerevisiae deletion strains, growth OD

Measured: normalized growth

COc1ccc(-c2cc(=O)c3c(OC)c(OC)c(OC)c(OC)c3o2)cc1OC
inactive: locus YAL021C, strain ccr4, stronger effect = lower value 1 | locus YAL026C, strain drs2, stronger effect = lower value 1 | locus YAL030W, strain snc1, stronger effect = lower value 0.999 | locus YBL061C, strain skt5, stronger effect = lower value 1 | locus YBR009C, strain hhf1, stronger effect = lower value 1.02 | locus YBR023C, strain chs3, stronger effect = lower value 1.01 | locus YBR171W, strain sec66, stronger effect = lower value 1 | locus YBR231C, strain swc5, stronger effect = lower value 0.997 | locus YBR279W, strain paf1, stronger effect = lower value 0.998 | locus YCL011C, strain gbp2, stronger effect = lower value 0.988 | locus YCL016C, strain dcc1, stronger effect = lower value 0.993 | locus YCL069W, strain vba3, stronger effect = lower value 1.02 | locus YCR088W, strain abp1, stronger effect = lower value 0.996 | locus YDL005C, strain med2, stronger effect = lower value 1 | locus YDL040C, strain nat1, stronger effect = lower value 0.999 | locus YDR001C, strain nth1, stronger effect = lower value 0.991 | locus YDR069C, strain doa4, stronger effect = lower value 1.01 | locus YDR137W, strain rgp1, stronger effect = lower value 1.03 | locus YDR159W, strain sac3, stronger effect = lower value 0.96 | locus YDR195W, strain ref2 0.952 | locus YDR297W, strain sur2, stronger effect = lower value 0.986 | locus YDR334W, strain swr1, stronger effect = lower value 1.01 | locus YDR335W, strain msn5, stronger effect = lower value 1.02 | locus YDR392W, strain spt3, stronger effect = lower value 1.01 | locus YEL003W, strain gim4, stronger effect = lower value 1.01 | locus YEL037C, strain rad23, stronger effect = lower value 0.997 | locus YEL061C, strain CIN8 (second series), stronger effect = lower value 0.999 | locus YER015W, strain faa2, stronger effect = lower value 0.992 | locus YER016W, strain bim1, stronger effect = lower value 0.993 | locus YER111C, strain swi4, stronger effect = lower value 1 | locus YER155C, strain BEM2 (second series), stronger effect = lower value 0.996 | locus YFR010W, strain ubp6, stronger effect = lower value 1.02 | locus YGL167C, strain pmr1, stronger effect = lower value 1.01 | locus YGL173C, strain kem1, stronger effect = lower value 1.01 | locus YGL227W, strain vid30, stronger effect = lower value 0.985 | locus YGL240W, strain doc1, stronger effect = lower value 0.994 | locus YGL253W, strain hxk2, stronger effect = lower value 0.994 | locus YHR013C, strain ard1, stronger effect = lower value 0.973 | locus YHR027C, strain rpn1, stronger effect = lower value 1 | locus YHR030C, strain SLT2, stronger effect = lower value 1.01 | locus YHR079C, strain IRE1, stronger effect = lower value 1.01 | locus YHR142W, strain chs7, stronger effect = lower value 1.01 | locus YJL092W, strain hpr5, stronger effect = lower value 0.996 | locus YJL095W, strain BCK1 (second series), stronger effect = lower value 0.992 | locus YJL095W, strain BCK1, stronger effect = lower value 0.963 | locus YJL115W, strain asf1, stronger effect = lower value 0.988 | locus YJL129C, strain trk1, stronger effect = lower value 1.01 | locus YJL154C, strain vps35, stronger effect = lower value 0.983 | locus YJL164C, strain tpk1, stronger effect = lower value 1 | locus YJL166W, strain qcr8, stronger effect = lower value 0.998 | locus YJR066W, strain TOR1, stronger effect = lower value 0.976 | locus YKL160W, strain elf1, stronger effect = lower value 0.997 | locus YKR026C, strain gcn3, stronger effect = lower value 0.997 | locus YKR091W, strain srl3, stronger effect = lower value 0.996 | locus YLL001W, strain dnm1, stronger effect = lower value 0.996 | locus YLL026W, stronger effect = lower value 0.991 | locus YLL041C, strain sdh2, stronger effect = lower value 0.991 | locus YLR027C, strain aat2, stronger effect = lower value 1 | locus YLR113W, strain HOG1, stronger effect = lower value 0.941 | locus YLR221C, strain rsa3, stronger effect = lower value 0.996 | locus YLR258W, strain gsy2, stronger effect = lower value 1.01 | locus YLR262C, strain YPT6 (second series), stronger effect = lower value 1.04 | locus YLR320W, strain mms22, stronger effect = lower value 1 | locus YLR342W, strain FKS1, stronger effect = lower value 0.998 | locus YLR357W, strain rsc2, stronger effect = lower value 0.957 | locus YLR370C, strain arc18, stronger effect = lower value 0.988 | locus YLR384C, strain iki3, stronger effect = lower value 0.981 | locus YML120C, strain ndi1, stronger effect = lower value 1.01 | locus YMR058W, strain fet3, stronger effect = lower value 0.995 | locus YMR125W, strain sto1, stronger effect = lower value 1 | locus YMR129W, stronger effect = lower value 0.994 | locus YMR205C, strain PFK2, stronger effect = lower value 1.02 | locus YMR231W, strain pep5, stronger effect = lower value 1 | locus YNL071W, strain lat1, stronger effect = lower value 0.998 | locus YNL183C, strain NPR1, stronger effect = lower value 0.926 | locus YNL209W, strain ssb2, stronger effect = lower value 1 | locus YNL248C, strain rpa49, stronger effect = lower value 0.995 | locus YNL322C, strain KRE1 (second series), stronger effect = lower value 0.994 | locus YNR049C, strain mso1, stronger effect = lower value 1.01 | locus YOR001W, strain rrp6, stronger effect = lower value 0.982 | locus YOR070C, strain gyp1, stronger effect = lower value 0.988 | locus YOR080W, strain dia2, stronger effect = lower value 0.989 | locus YOR083W, strain WHI5, stronger effect = lower value 1 | locus YOR106W, strain vam3, stronger effect = lower value 1.01 | locus YOR231W, strain MKK1, stronger effect = lower value 1.02 | locus YOR265W, strain rbl2, stronger effect = lower value 1.02 | locus YOR270C, strain vph1, stronger effect = lower value 1.07 | locus YOR290C, strain snf2, stronger effect = lower value 0.988 | locus YPL051W, strain arl3, stronger effect = lower value 0.974 | locus YPL078C, strain atp4, stronger effect = lower value 0.985 | locus YPL106C, strain sse1, stronger effect = lower value 0.962 | locus YPL240C, strain hsp82, stronger effect = lower value 1 | locus YPL256C, strain CLN2, stronger effect = lower value 0.991
